Sampled rows, rich in hits. Any-hit rate of the full collection: about 9.5%.
NPSR antag: neuropeptide S receptor (human) antagonism, cAMP; CHO-NPSR cells, cAMP TR-FRET, antagonist mode; 220,000 compounds, 1% hits; Potency, µM (doses to about 38.3 µM), for inactives: top-dose activity change, negative = inhibition, usual class: inhibitors; further: nearly all actives have a fitted effect of over 50% in size
Tau ThT inhib: tau fibrillization inhibition (ThT binding) | recombinant tau K18 P301L, heparin-induced fibrillization, ThT fluorescence | Potency, µM (top dose mostly 57.4 µM), without a hit: top-dose activity, negative = inhibition, actives largely listed as inhibitors | 270,000 compounds, 2.1% hits; further: nearly all actives have a fitted effect of over 55% in size
Target sequence (P10636 561-689 P618L limits assumed): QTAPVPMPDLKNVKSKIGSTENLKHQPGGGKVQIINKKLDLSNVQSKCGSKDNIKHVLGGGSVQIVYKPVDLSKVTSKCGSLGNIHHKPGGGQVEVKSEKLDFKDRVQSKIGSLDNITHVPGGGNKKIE
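Aggregation was driven by heparin (20 uM final) acting on recombinant tau […] bearing P301L in 100 mM sodium acetate pH 7; fibrils were detected with Thioflavin T.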
HPGD block: HPGD (human) dehydrogenase inhibition; 150,000 compounds, 4.3% hits; AID 894; Potency, µM, for inactives: at the highest dose activity change, negative = inhibition, actives largely listed as inhibitors; P15428; purified HPGD, NADH fluorescence kinetic, PGE2 substrate; active means well fitted inhibition curve with a large enough effect, not every such curve was filed as active; inconclusive means small, poorly fitted or top-dose-only effect, or another doubt; inactive means no such curve, though single readings can be large or run the other way
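20 nM HPGD preincubated 15 min at room temperature with compound in 50 mM Tris-HCl pH 8, 0.01% Tween 20. Started with 1 mM NAD+ and 30 uM prostaglandin E2; NADH fluorescence (360/450 nm) read 5 times over 30-s intervals, last minus first.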
ALDH1A1 block: ALDH1A1 (human) enzyme inhibition. Potency, µM (highest dose often 75.3 µM), without a hit: top-dose activity, negative = inhibition, most hits filed as inhibitors. 220,000 compounds, 7.3% hits. Purified ALDH1A1, NADH fluorescence, propionaldehyde substrate; active means well fitted inhibition curve with a large enough effect, not every such curve was filed as active; inconclusive means small, poorly fitted or top-dose-only effect, or another doubt; inactive means no such curve, though single readings can be large or run the other way;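 further: plate controls were no enzyme wells and a reference inhibitor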
Target sequence (P00352 whole entry, looked up): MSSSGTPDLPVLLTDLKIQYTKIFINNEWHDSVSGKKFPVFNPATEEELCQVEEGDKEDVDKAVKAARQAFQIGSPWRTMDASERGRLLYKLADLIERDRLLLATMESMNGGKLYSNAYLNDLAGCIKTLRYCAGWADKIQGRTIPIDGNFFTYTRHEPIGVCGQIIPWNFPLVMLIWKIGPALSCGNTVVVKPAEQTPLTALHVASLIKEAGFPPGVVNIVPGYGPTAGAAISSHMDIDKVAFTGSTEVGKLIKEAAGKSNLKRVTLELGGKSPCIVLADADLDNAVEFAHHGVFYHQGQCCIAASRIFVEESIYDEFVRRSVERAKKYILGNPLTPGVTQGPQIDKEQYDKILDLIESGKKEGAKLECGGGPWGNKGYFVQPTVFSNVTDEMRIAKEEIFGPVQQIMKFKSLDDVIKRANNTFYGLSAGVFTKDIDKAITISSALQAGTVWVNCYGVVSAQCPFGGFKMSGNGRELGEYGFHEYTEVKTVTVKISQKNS
Tau fibril FP: blocks human tau fibril formation measured by polarization; P10636; K18 P301L tau heparin fibrillization, Alexa594 FP, 6 h; Potency, µM (highest dose often 57.7 µM), without a hit: at the highest dose activity, negative = inhibition, actives largely listed as inhibitors; 280,000 compounds, 0.39% hits; AID 1468; further: nearly all actives have a fitted effect of over 55% in size
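Human tau K18 […] P301L fragment, 15 uM unlabeled plus 0.24 uM Alexa 594-labeled tau (final), with compound and 20 uM heparin in 100 mM sodium acetate pH 7; 6 hr at 37 C, then Alexa 594 FP read.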
Tau fluor counter: counter-screen for tau fibril formation inhibitors. 280,000 compounds, 0.93% hits. Potency, µM (top dose mostly 57.7 µM), for the others: at the highest dose activity change, negative = decrease. tau K18 P301L (four-repeat tau fragment) Alexa594 fluorescence, heparin fibrillization; further: nearly all actives have a fitted effect of over 55% in size
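Human K18 P301L tau (15 uM unlabeled plus 0.24 uM Alexa 594-labeled, final) in 100 mM sodium acetate pH 7 was mixed with compound and 20 uM heparin and incubated 6 hr at 37 C.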
* = called active by the depositor; u = inconclusive; x = not tested or not shown; [ ] = remark or other dose. Unless noted, the call rests on the fitted dose curve; in most records, active means well fitted curve in the direction sought with a large enough effect; inconclusive means small, poorly fitted or top-dose-only effect, or another doubt; inactive means no such curve, though single readings can be large; an effect the other way counts as inactive or inconclusive. Unless noted, on the % scale 0 is the no-effect control and ±100 the full control effect; potency means the concentration at half of the fitted maximal effect.

SMILES	NPSR antag	Tau ThT inhib	HPGD block	ALDH1A1 block	Tau fibril FP	Tau fluor counter
O=C(c1ccco1)N1CCC2(CCCN(Cc3ccccc3)C2)CC1	x	x	-2.3%	28.2µM*	x	x
COc1cc(/C=N/NS(=O)(=O)c2ccccc2)ccc1OS(=O)(=O)c1ccc(C)cc1	u	-12.4%	-18.9%	7.94µM*	u	u
O=C(CCc1n[nH]c(=O)[nH]c1=O)N1CCCCC1	5.9%[46.1 µM]	-3.3%	-18.8%	4.47µM*	-4.5%	3.3%
CSc1nnc(-c2ccco2)c(-c2ccco2)n1	u	12.6µM*	8.91µM*	3.55µM*	u	u
CCOC(=O)c1c(NC(=O)CN2CCN(c3ccc(Cl)cc3)CC2)sc(C)c1C	0.5%[46.1 µM]	-9.6%	-20.9%	u	6.3%	-7.4%
COc1ccc(/C=N/NC(=O)c2ccc(C)cc2)cc1CN1CCN(c2ccc(F)cc2)CC1	-16.6%[46.1 µM]	-20.3%	-26.6%	2.2%	-0.7%	u
Cc1cc(OCC(=O)NCCCN(C)C)cc(C)c1Br	24.4%[46.1 µM]	6.1%	-13.7%	1.6%	-6.0%	1.6%
[ClH+][Cu][ClH+].[Cu].[OH2+]c1ccc2ccccc2c1CN1CCCCC1.[OH2+]c1ccc2ccccc2c1CN1CCCCC1	x	x	-12.6%	1.78µM*	x	x
O=C(CCC1CCCC1)N1CCN(C(=O)c2cccnc2)CC1	-1.6%[46.1 µM]	-2.5%	-8.9%	u	-9.9%	-5.5%
Cc1ccc(NC(=O)CSc2nnc(-c3ccco3)c(-c3ccco3)n2)cc1	-11.1%[46.1 µM]	7.94µM*	11.2µM*	3.16µM*	u	u
CC(=O)N/C(=C\c1ccc(C)cc1)C(=O)O	8.4%	-3.4%	x	-12.1%	0.0%	-8.1%
CC(=O)Nc1ccc(C(=O)CSc2cc(C)c3cccc(C)c3n2)cc1	-19.8%	6.9%	-16.0%	7.7%	u	-19.2%
O=C(Nc1ccc2c(c1)nc1n2CCSC1)c1ccccc1	10.1%[46.1 µM]	u	-6.7%	22.4µM*	-3.9%	-7.5%
C/C(=N\Nc1nnc2c3ccccc3n(C)c2n1)c1ccc(C)o1	-6.0%	14.1µM*	-15.3%	-1.6%	4.7%	-9.5%
COc1ccc(Cn2c(=S)[nH]c3ccccc32)cc1	-2.3%	-2.3%	x	-4.3%	2.5%	-16.5%
O=C(O)c1ccc(O)cc1O	x	x	-3.4%	-5.6%	x	x
CCOc1ccccc1CNc1ccc(O)cc1	-3.6%	7.08µM*	x	u	8.91µM*	u
CCOC(=O)CC(=O)CSc1ncnc2c1oc1ccccc12	u	u	14.1µM*	-5.7%	-9.6%	-22.1%
Cc1onc(-c2ccccc2)c1C(=O)Nc1cccnc1	-13.0%[7.67 µM]	16.2%	-8.1%	u	-14.5%	3.7%
O=c1/c(=C\c2ccc(O)cc2)sc2n1C(c1ccccc1)C(c1ccccc1)=NN=2 (stereo unspecified)	-29.6%[46.1 µM]	u	15.8µM*	8.91µM*	0.2%	u
CC(=O)Nc1ccc(SCC(=O)c2cc(C)n(CC(F)(F)F)c2C)cc1	-8.4%[46.1 µM]	-8.8%	-16.0%	20µM*	-4.8%	-18.9%
CCc1ccccc1-n1nnnc1-c1cnccc1C(F)(F)F	0.5%	-12.4%	x	17.8µM*	-2.1%	-15.0%
CCc1ccc2c(c1)/C(=N/N(C)C(=S)NC)C(=O)N2	-9.3%[46.1 µM]	31.6µM*	-10.1%	u	-5.1%	-23.8%
COC(=O)c1cc(NC(=O)c2cc(-c3ccc(C(F)(F)F)cc3)oc2C(F)(F)F)ccc1N1CCOCC1	-46.7%	x	x	x	8.2%	1µM*[quencher]
COc1ccc(S(=O)(=O)NCC(c2cccnc2)N2CCN(c3ccc(F)cc3)CC2)cc1C (stereo unspecified)	-9.8%[46.1 µM]	-13.4%	-1.5%	u	7.6%	-12.6%
SMILES	NPSR antag	Tau ThT inhib	HPGD block	ALDH1A1 block	Tau fibril FP	Tau fluor counter
COc1ccc(NC(=O)C(c2ccc(OC)cc2)N(C)C(=O)CC2NC(=O)NC2=O)cc1 (stereo unspecified)	17.7%	0.0%	-9.9%	8.8%	4.4%	-1.0%
COC(=O)c1ccc(C(NC(=O)OCc2ccccc2)/C(=C/[C@@H](C)C(=O)NCc2ccc(-c3ccccc3)cc2)c2cccnc2)cc1 (stereo partly specified)	x	2.3%	-11.6%	-3.4%	8.9%	-2.1%
O=C(CSc1nnnn1-c1ccc(F)cc1)NC1CCCCC1	-7.4%[46.1 µM]	-13.6%	-10.1%	u	1.2%	-3.3%
c1ccc(CCNc2nc(-c3cccnc3)cs2)cc1	-7.1%[46.1 µM]	u	-15.3%	u	1.1%	-25.4%
CC(NC(=O)c1cc2c(s1)CCCC2)C(C)(C)C (stereo unspecified)	-23.2%[46.1 µM]	-3.8%	14.1µM*	-4.4%	2.8%	-4.1%
Cc1ccc(SC(C)C(=O)NCc2ccncc2)cc1 (stereo unspecified)	1.9%	-6.3%	x	-3.1%	1.3%	-6.5%
O=C(NC1CCS(=O)(=O)C1)C1C2CC3CC(C2)CC1C3 (stereo unspecified)	4.5%	8.1%	x	4.7%	4.5%	9.5%
CCOC(=O)c1c(O)[nH]c(=O)c(CC)c1C	x	x	-3.7%	-0.3%[13.5 µM]	x	x
C=CCOc1ccc(C2c3c(oc4ccc(C)cc4c3=O)C(=O)N2CCCN2CCOCC2)cc1 (stereo unspecified)	x	-9.4%	x	x	u	-8.4%
COc1cccc(CC(NC(C)=O)C(=O)NC2CCN(c3nnnn3-c3ccccc3)CC2)c1 (stereo unspecified)	-6.9%[46.1 µM]	-6.1%	-5.8%	14.1µM*	0.5%	-1.2%
O=C(N/N=C\c1coc2ccccc2c1=O)c1ccco1	-8.2%	-17.0%	x	1.58µM*	1.7%	1.7%
CCCCOC(=O)c1ccc(NC(=S)NC(=O)c2c(Cl)cnn2C)cc1	-17.0%[46.1 µM]	u	-25.8%	u	-8.1%	-22.9%
COc1ccccc1C1C(C(C)=O)=C(C)N=c2s/c(=C\c3cc(OC)c(OC)c(OC)c3)c(=O)n21 (stereo unspecified)	-16.2%[46.1 µM]	u	-14.7%	0.2%	7.6%	-1.9%
O=C(OCC#CCSc1nnc(-c2cccc3ccccc23)o1)c1cccs1	-25.7%[46.1 µM]	u	u	u	-5.5%	-28.6%
CC(C)OC(=O)/C(C#N)=C/c1ccc(-c2ccc(Cl)c(Cl)c2)o1	x	12.2%	x	x	-10.7%	-0.9%
CC/C(=N\NC(=O)c1ccc(CN(C)S(=O)(=O)c2ccc(C)cc2)cc1)c1ccc(OC(F)F)cc1	-0.9%	-2.2%	-7.0%	12.6µM*	-3.7%	-1.0%
COc1ccc(C(=O)CSc2nnc(-c3ccco3)c(-c3ccco3)n2)cc1	-17.2%	14.1µM*	x	3.98µM*	u	u
